PubChem BioAssay (NCI)
About 83,000 compounds went through this panel and 20% of them were active in at least one assay; those are over-represented in the sample as a whole.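 How to read the values: 0–100, growth inhibition (40 = 60% inhibited); 0, no net growth; -100 to 0, cell death (-40 = 40% of starting cells died; -100 = all dead).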 A number with no mark means an inactive call. Calls of active or inactive are those of the source. The calls were made as follows: active = growth percent below 10; inactive = the rest.

system: HL-60(TB) leukemia; experiment: NCI-60 one-dose screen, 48 h (100 = growth as untreated, 0 = no growth, -100 = all killed); conditions: 10 µM unless noted

**Q.** How did the growth turn out when `COc1cc(/C=C2\CCC/C(=C\c3ccc(OCC4CO4)c(OC)c3)C2=O)ccc1OCC1CO1` (centres undefined) was run?
**A.** -3.96% (active)

**Q.** With `Nc1ncnc2c1N=C(c1ccc3c(c1)OCO3)CC(c1ccc(Cl)cc1)N2` (centres undefined) as the molecule, how does the growth read?
**A.** 88.1%

**Q.** Which growth does the source give for `C=C(C)[C@@H]1CC[C@]2(C(=O)OC)CC[C@]3(C)[C@H](CC[C@@H]4[C@@](C)(CC/C(N)=N/O)[C@H](C(=C)C)CC[C@]43C)[C@@H]12` here?
**A.** 92.2%

**Q.** For `CCCCn1c(=O)c(-c2cc(-c3ccc(Cl)cc3)nc(-c3ccc(Cl)cc3)c2)cc2cc(Cl)ccc21`, which growth is on record?
**A.** 100%

**Q.** How did the growth turn out when `Cc1ccc(N=c2nc3sc4c(C)ccc(C)c4n3c(N)c2C#N)cc1` was run?
**A.** 108%

**Q.** Which growth does the source give for `C#C[C@]1(O)CC[C@H]2[C@@H]3CC[C@H]4CC(F)(F)CC[C@]4(C)[C@H]3CC[C@@]21C` here?
**A.** 107%

**Q.** Which growth does the source give for `C/C=C(\C)C(=O)NC1=CC[C@@]2(C)C(=CCC3C2CC[C@@]2(C)C3CC[C@@H]2C(C)N(C)C)C1=O` (some centres undefined) here?
**A.** 8.53% (active)

**Q.** Which growth does the source give for `CCN1CCN(c2cc(C)c3cc(NC(=O)c4ccc(OC)c(OC)c4)ccc3n2)CC1` here?
**A.** 1.42% (active)

**Q.** How did the growth turn out when `NCCCNc1nc2ccccc2c2c(=O)c3cc(OC(F)(F)F)ccc3sc12` was run?
**A.** -41.5% (active)

**Q.** For `Cc1ncc([N+](=O)[O-])n1CCOc1ccc(C(=O)/C=C/c2ccc(C(F)(F)F)cc2)cc1`, which growth is on record?
**A.** 54.3%

**Q.** How did the growth turn out when `COc1ccc2nc(N/N=C(\C)c3ccccn3)cc(C)c2c1` was run?
**A.** -64.7% (active)

**Q.** With `CC(=O)O.CC(=O)O.O.[Fe]` as the molecule, how does the growth read?
**A.** 114%

**Q.** For `CCOc1ccc(NC(=O)c2cc(OC)c(OC)c(OC)c2)cc1`, which growth is on record?
**A.** -8.94% (active)

**Q.** Which growth does the source give for `COc1ccc(C(=O)COc2ccc(/C=C3\Oc4ccc(Cl)cc4C3=O)cc2)cc1` here?
**A.** 16.5%

**Q.** With `C=C(CN1CC=CCC1)[C@@H]1CC[C@]2(CO)CC[C@]3(C)[C@H](CC[C@@H]4[C@@]5(C)CC[C@H](O)C(C)(C)[C@@H]5CC[C@]43C)[C@@H]12` as the molecule, how does the growth read?
**A.** 99.9%

**Q.** `CCOC1=C(Cl)C(=O)C(OCC)=C(Cl)C1=O` was tested. Which growth did it give?
**A.** 52.3%

**Q.** With `CC1(C)CC(C(=O)OCCCCCCCCCCC[P+](c2ccccc2)(c2ccccc2)c2ccccc2)C(C)(C)N1O` (centres undefined) as the molecule, how does the growth read?
**A.** -70.8% (active)

**Q.** `COc1cc2c(c(OC)c1OC)C(=O)CC(c1cccc(C(=O)Nc3ccccc3Br)c1)O2` (centres undefined) was tested. Which growth did it give?
**A.** 76.5%

**Q.** How did the growth turn out when `CC[C@@H]1O[C@H](O[C@@H](c2cnc[nH]2)[C@H](NC(=O)c2nc([C@H](CC(N)=O)NC[C@@H](N)C(N)=O)nc(N)c2C)C(=O)N[C@H](C)[C@H](O)[C@H](C)C(=O)N[C@@H](C(=O)NCCc2nc(-c3nc(C(=O)NCCCCN=C(N)N)cs3)cs2)[C@@H](C)O)[C@H](O[C@@H]2O[C@H](CO)[C@H](O)[C@H](OC(N)=O)[C@@H]2O)[C@H](C)[C@@H]1C` was run?
**A.** 84.4%

**Q.** For `Cc1ccc(CCCC(=O)O)c(C)c1`, which growth is on record?
**A.** 98.3%

**Q.** How did the growth turn out when `CC(=O)O[C@H]1CC[C@@]2(C)[C@@H](CC[C@@H]3[C@@H]2CC(=O)[C@@]2(C)[C@H]3C[C@@H](C3CCCC3=O)[C@@H]2C(C)=O)C1` (some centres undefined) was run?
**A.** 51.8%

**Q.** With `Cn1c(=O)c2c(ncn2CCC(=O)Nc2ccc(F)cc2)n(C)c1=O` as the molecule, how does the growth read?
**A.** 94.1%

**Q.** With `C=C1CCC2C3(C)COC(C)(C)OC3CCC2(C)C1C/C=C1/C(=O)OCC1Oc1ccccc1OC` (centres undefined) as the molecule, how does the growth read?
**A.** 38.6%

**Q.** With `Nc1c(C(=O)Nc2ccccn2)sc2nc3c(cc12)C(=O)CCC3` as the molecule, how does the growth read?
**A.** 5.15% (active)

**Q.** How did the growth turn out when `COc1ccc(/C=C2\Cc3c(Br)cccc3C2=O)c(OC)c1` was run?
**A.** 89.2%

**Q.** How did the growth turn out when `Cc1cc(-c2ccccc2)cc(C)n1` was run?
**A.** 104%

**Q.** With `Clc1ccccc1-c1nc2ccccc2[nH]1` as the molecule, how does the growth read?
**A.** 74.4%

**Q.** With `CCCCC[C@@H]1Cc2cc(O)c(C(=O)O)c3c2[C@H](C[C@@]2(CCCO2)O3)O1` as the molecule, how does the growth read?
**A.** 86.5%

**Q.** `Nc1ncc(-c2ccc3ncnc(N4CCc5cc(F)c(Cl)cc54)c3c2)cc1C=O` was tested. Which growth did it give?
**A.** 2.72% (active)

**Q.** How did the growth turn out when `COc1ccc(/C=C/c2c(C(=O)/C=C/c3ccccc3)c(C)nc3ccccc23)cc1` was run?
**A.** 6.07% (active)

**Q.** `COc1ccc(Cc2cnc(NC(=O)c3cc(C)oc3C)s2)cc1` was tested. Which growth did it give?
**A.** -9.34% (active)

**Q.** Which growth does the source give for `Cc1cccc(NC(=O)CCc2ccc(N3C(N)=NC(N)=NC3(C)C)cc2)c1` here?
**A.** 20.1%

**Q.** How did the growth turn out when `COc1cc(C=O)ccc1OC1OC(COC(C)=O)C(OC(C)=O)C(OC(C)=O)C1OC(C)=O` (centres undefined) was run?
**A.** 106%

**Q.** For `Clc1ncnc2nc[nH]c12`, which growth is on record?
**A.** 101%

**Q.** For `CC(C)(c1ccccc1)c1cc(O)c(C(C)(C)c2ccccc2)cc1O`, which growth is on record?
**A.** -6.95% (active)

**Q.** How did the growth turn out when `Cc1cn(C2CCCCO2)c(=O)nc1NO` (centres undefined) was run?
**A.** 102%

**Q.** Which growth does the source give for `O=C(/C=C/c1ccccc1)Nc1ncc(Cc2ccccc2Cl)s1` here?
**A.** -10.1% (active)

**Q.** `Cc1ccc(C(=O)/C(=C\c2ccc([N+](=O)[O-])cc2)S(=O)Cc2ccc(F)cc2)cc1` (centres undefined) was tested. Which growth did it give?
**A.** -7.36% (active)

**Q.** With `CC(C)Cc1cc(CNC(=O)C2[C@H]3CN(C(=O)c4ccccc4)C[C@@H]23)nn1-c1ccccc1` (some centres undefined) as the molecule, how does the growth read?
**A.** 94.2%
